Source: PubChem BioAssay
uPA surface inh: qHTS for Inhibitors of Cell Surface uPA Generation. cell surface uPA generation assay, qHTS. Potency, µM (titrated, usually from 38.3 µM), for the others: at the top dose activity change, negative = inhibition, hits mostly inhibitors. 330,000 compounds, 0.31% hits. AID 540303, 2011; active means well fitted inhibition curve with a large enough effect; inconclusive means small, poorly fitted or top-dose-only effect; inactive means no such curve, though single readings can be large or run the other way; tested in mouse RAW 264.7 cells; further: potency means the concentration at half of the fitted maximal effect; on the % scale 0 is the no-effect control and ±100 the full control effect; nearly all actives have a fitted effect of over 55% in size
TCR act: Activators of T cell receptors: qHTS campaign. primary human leukocytes, anti-CD3, IL-2 HTRF, 48 h. Potency, µM (doses to about 9.22 µM), for inactives: at the highest dose activation of IL-2 secretion, usual class: activators. 330,000 tested, under 10 active. AID 504894, 2011; further: % of control where 0% means no effect
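1) Mix primary human leukocytes, a-CD3 beads and compound. 2) Incubate 48 hr. 3) Add HTRF IL-2 reagents (a-IL-2-K, a-IL-2-d2).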
Sfp PPTase inh: qHTS Assay for Inhibitors of Bacillus subtilis Sfp phosphopantetheinyl transferase (PPTase); 4'-phosphopantetheinyl transferase ffp (Bacillus subtilis), Q9F4F7; Biochemical Sfp PPTase activity, qHTS; Potency, µM, inactives show largest response in the series, negative = inhibition, most hits filed as inhibitors; 310,000 compounds, 3.5% hits;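 further: the enzyme is Sfp with the accession as filed and its product quenches rhodamine fluorescence; potency means the concentration at half of the fitted maximal effect; 0% = enzyme reaction without inhibitor and -100% = no enzyme wells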
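Reaction rates are the 30-min fluorescence difference (ex 525, em 598 nm) in wells containing 15 nM Sfp, 5 uM rhodamine-CoA and 12.5 uM BHQ-2-YbbR at pH 7.6 with 10 mM MgCl2.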
ClpP mod: qHTS Assay for Activators of ClpP. ATP-dependent Clp protease proteolytic subunit (Bacillus subtilis (strain 168)), P80244. purified B. subtilis ClpP, FRET peptide cleavage, 20 min. Potency, µM (highest dose often 57.5 µM), for inactives: at the highest dose activity change, negative = active. 340,000 compounds, 1.9% hits. AID 651965, 2013; active means well fitted falling curve with a large enough effect; inconclusive means small, poorly fitted or top-dose-only effect; inactive means no such curve, though single readings can be large or run the other way; further: potency means the concentration at half of the fitted maximal effect; the source files actives as falling curves though it sought activators and does not explain the sign; nearly all actives have a fitted effect of over 65% in size
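Purified B. subtilis ClpP, 10 microg/mL final in Tris/HCl pH8 with KCl, BSA, glycerol and Tween-20, cleaved an Abz/nitrotyrosine-quenched decapeptide. Fluorescence (ex 320, em 430) was read at 0 and 20 min at room temperature. Delta was normalized to 5.8 microM ADEP and DMSO/no-enzyme controls.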
Starred values were filed as active, the others as inactive; ? = inconclusive; nt = not tested or not shown; [ ] = another dose, or the depositor's remark. Shown are actives, neighbours in structure and some others; about 4.2% of the full set was active somewhere. Unless noted, the call rests on the fitted dose curve; in most records, active means well fitted curve in the direction sought with a large enough effect; inconclusive means small, poorly fitted or top-dose-only effect, or another doubt; inactive means no such curve, though single readings can be large; an effect the other way counts as inactive or inconclusive.

SMILES	uPA surface inh	TCR act	Sfp PPTase inh	ClpP mod
Cc1cc(C)c(Nc2cc(S(=O)(=O)O)c(N)c3c2C(=O)c2ccccc2C3=O)c(C)c1	-2%	10%	50µM*	-6%
CN(C)CCN(C(=O)c1ccc(C(=O)c2ccccc2)cc1)c1nc2cc3c(cc2s1)OCO3	-20%	-2%	56µM*	-3%
Cc1ccccc1Cc1c(C)nc2nc(SCC(=O)NCc3ccco3)nn2c1C	-4%	-1%	-25%	0%
CCOc1cc(CNc2ccc(O)cc2)cc(Br)c1OCc1ccccc1	nt	nt	nt	-45%
c1ccc(-c2nc3c(ccc4ccccc43)[nH]2)nc1	-6%	-5%[46.1 µM]	15%	28µM*
O=C(COC(=O)c1ccccc1-n1cnnn1)c1ccc(Br)cc1	-10%	-4%	nt	16µM*
CNc1ccc(Br)cc(C(=O)/C=C/c2cccc(Cl)c2Cl)c1=O	?	5%	22µM*	0%
COC(=O)[C@H](CC(C)C)NC(=O)Nc1ccc(S(N)(=O)=O)cc1	-5%	-5%	79µM*	2%
CO/N=C(\C(=O)O)c1csc(NN=C(C)C)n1	3%	-4%	35µM*	nt
COc1cc(CN(C(=O)COc2ccc(Br)cc2)c2ccccn2)cc(OC)c1OC	nt	nt	nt	-2%
CCn1c(SCC(=O)c2ccc(C)cc2)nnc1-c1ccoc1C	-2%	-3%	79µM*	0%
N#Cc1c(NC(=O)CCC(=O)O)sc2c1CCCCC2	4%	9%	20µM*	nt
CCc1ccc(CNc2ccc3c(c2)ncn3C)cc1	nt	-7%	-5%	28µM*
CC1=NNC(=O)C1CC(=O)N/N=C/C(Br)=C/c1ccccc1 (centres undefined)	-4%	1%	-16%	0%
Cc1cnc(C(=O)Nc2cccc3ncccc23)cn1	-2%	-21%	-8%	2%
O=C(Nc1nc2c(s1)CCc1ccccc1-2)c1cccs1	1%	0%	-10%	-20%
O=C(CN(C(=O)c1ccccc1Cl)N1C(=O)CCCC1=O)c1ccc(Cl)cc1	-1%	3%	18%	0%
COc1ccc(-n2nnnc2/C=C/Nc2cc(C(F)(F)F)ccc2OC)cc1	12%	1%	9%	28µM*
CC1=C(C(=O)Nc2ccccc2)C(c2cccc(O)c2)n2nc(-c3ccccc3Cl)nc2N1 (centres undefined)	nt	nt	nt	-9%
Cc1cccc(-c2cc(=O)c3cc(Br)ccc3o2)c1	nt	nt	79µM*	nt
CCNC(=O)COc1ccc(Br)cc1Cl	-4%	1%	19%	0%
CCSc1nc2nccnc2c(=O)[nH]1	1%	-1%	nt	0%
CC(C)(C)OC(=O)N1CCN(C(=O)OCC2c3ccccc3-c3ccccc32)CC1C(=O)O (centres undefined)	-4%	3%	nt	-8%
CC(=O)C(c1ccccc1)C(c1ccccc1)C(C)[N+](=O)[O-] (centres undefined)	0%	4%	27%	-6%
NC(=O)CSc1oc(-c2ccco2)nc1S(=O)(=O)c1ccc(F)cc1	-5%	-1%	-3%	-1%
SMILES	uPA surface inh	TCR act	Sfp PPTase inh	ClpP mod
Cc1ccccc1CN1C(=O)CS/C1=N/N=C/c1ccco1	-1%	-1%	45µM*	nt
CCCCC(=O)NC(=S)Nc1cccc(NC(=O)CC)c1	1%	7%	-10%	-1%
N#CN1CCC(NS(=O)(=O)c2ccc(C(F)(F)F)cc2)C1 (centres undefined)	-8%	15%	nt	nt
O=C1OC(c2ccccc2)=N/C1=C\C=C\c1ccco1	-3%	-3%	40µM*	nt
CCn1c(SCC(N)=O)nnc1-c1ccc(S(=O)(=O)N2CCN(C)CC2)cc1	nt	8%	7%	32µM*
COc1ccc(CCNc2nc(-c3sc(C)nc3C)cs2)cc1OC	-8%	5%	45µM*	-1%
Cc1nnsc1-c1nc2ccccc2[nH]1	1%	6%	13%	25µM*
Cc1nc2cccnc2n1-c1cccc(C(=O)N2CCN(c3cccc(Cl)c3)CC2)c1	nt	nt	nt	1%
N#Cc1c(C#N)c(-c2ccccc2)n(-c2ccccc2)c1N	-6%	1%	2%	28µM*
COc1ccc(CC(=O)Nc2ccc(-c3nc4ccccc4s3)cc2Cl)cc1OC	nt	nt	nt	5%
COc1ccccc1/C=C/C(=O)Nc1ccc2c(c1)OCCO2	4µM*	1%[46.1 µM]	-14%	0%
CSCCC(C)N1CCC(Oc2ccc(C(=O)NCc3ccccn3)cc2)CC1 (centres undefined)	nt	nt	nt	1%
CN(C)S(=O)(=O)c1cccc(NC(=O)CSc2cccc3cccnc23)c1	3%	-2%	-2%	nt
CC(Sc1cccc2cccc(C(=O)O)c12)C(=O)O (centres undefined)	8%	-2%	-7%	14µM*
OC(COCc1ccccc1)CN1CCc2ccccc2C1 (centres undefined)	4%	1%[46.1 µM]	4%	1%
Cc1ccc(C2OCC(C)([N+](=O)[O-])CO2)cc1 (centres undefined)	-1%	11%	nt	nt
CC(C)n1ncc2c(C(=O)N3CCN(c4ccccc4)CC3)cc(-c3ccccc3)nc21	4%	-3%	nt	-28%
COc1ccc(-c2cc(C3C4C=CCCC4(C)C(=O)N3Cc3ccccc3)ccc2F)cc1 (centres undefined)	nt	nt	-28%	nt
O=S(=O)(c1ccc(Oc2ccc3c(c2)OCO3)c(S(=O)(=O)N2CCOCC2)c1)N1CCOCC1	nt	nt	nt	0%
CCOC(=O)c1c(C)oc2c1cc(NS(=O)(=O)c1ccc(C(=O)O)cc1)c1ccccc12	1%	-8%	56µM*	nt
O=C(O)c1cccnc1Cl	-22%	-7%[46.1 µM]	11%	1%
CN(C)c1ccc(C=O)cc1[N+](=O)[O-]	nt	nt	nt	1%
Cc1cccc(C)c1NC(=O)Cn1c(=O)cc(C)c2c(C)nn(-c3cccc(Cl)c3C)c21	nt	nt	nt	-1%
Nc1ccccc1OCCOCCOc1ccccc1N	0%	-2%	2%	22µM*
Cc1ccc(S(=O)(=O)c2c(N)n(NC(=O)c3ccco3)c3nc4ccccc4nc23)cc1	-1%	-5%	-12%	8.9µM*
Cn1c(=O)oc2cc(S(=O)(=O)NC(CC(=O)O)c3cccc(Br)c3)ccc21 (centres undefined)	nt	nt	nt	-2%
C[C@@H]1CN([C@H](C)CO)C(=O)CCCn2cc(nn2)CO[C@H]1CN(C)C(=O)c1ccccc1	nt	nt	nt	-1%
COc1ccc(S(=O)(=O)N2CN(Cc3ccco3)c3nc4ccccc4nc32)cc1	nt	-2%	56µM*	?
